Targets with a hit are over-represented here; the source holds about 7,900 in all. About 0.6% of all pairs of compound and target were hits. A number with no mark means an inactive call.
Experiments:
Experiment in all cases: log2 fold change, soluble protein after heating vs DMSO (PISA); higher = thermal stabilisation; K562 cells, 10 uM, 30 min; active = over 0.2 and 3.5 SD of the protein, either way, in both replicates (recomputed)
[1] = compound: COC1=CC=C(C=C1)CN2C=CC3=C2C=C(C=C3)C(=O)NO
Procedure, shortened: (§1)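 Soluble protein was defined as the supernatant after 21,000xg for 90 min. It came from K562 cells at 2×10^6 cells/mL given 10 μM compound for 30 min, heated in aliquots for 3 min across 48°C-58°C, pooled, and extracted in PBS with 0.5% NP-40 at 4°C, and was quantified by TMTpro 16plex LC-MS/MS with equalised channel sums. Thermal stability against control samples, from duplicates, is reported as log2 fold change.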

filanesib = compound: CON(C)C(=O)N1N=C(c2cc(F)ccc2F)S[C@@]1(CCCN)c1ccccc1 [filanesib]
Procedure, shortened: as §1

zotarolimus = compound: CO[C@H]1C[C@@H]2CC[C@@H](C)[C@@](O)(O2)C(=O)C(=O)N2CCCC[C@H]2C(=O)O[C@H]([C@H](C)C[C@@H]2CC[C@H](n3cnnn3)[C@H](OC)C2)CC(=O)[C@H](C)/C=C(\C)[C@@H](O)[C@@H](OC)C(=O)[C@H](C)C[C@H](C)/C=C/C=C/C=C/1C [zotarolimus]
Procedure, shortened: as §1

idasanutlin = compound: COc1cc(C(=O)O)ccc1NC(=O)[C@@H]1N[C@@H](CC(C)(C)C)[C@](C#N)(c2ccc(Cl)cc2F)[C@H]1c1cccc(Cl)c1F [idasanutlin]
Procedure, shortened: as §1

alisertib = compound: COc1cc(Nc2ncc3c(n2)-c2ccc(Cl)cc2C(c2c(F)cccc2OC)=NC3)ccc1C(=O)O [alisertib]
Procedure, shortened: as §1

[2] = compound: COc1cc2nc(-c3cc(F)ccc3O)nc(N[C@@H]3CNC[C@H]3C(C)(C)O)c2cc1OC
Procedure, shortened: as §1

gefitinib = compound: COc1cc2ncnc(Nc3ccc(F)c(Cl)c3)c2cc1OCCCN1CCOCC1 [gefitinib]
Procedure, shortened: as §1

[3] = compound: COc1cccc2cc(-c3nc([C@H]4CC[C@H](C(=O)O)CC4)n4ncnc(N)c34)[nH]c12
Procedure, shortened: as §1

lapatinib = compound: CS(=O)(=O)CCNCc1ccc(-c2ccc3ncnc(Nc4ccc(OCc5cccc(F)c5)c(Cl)c4)c3c2)o1 [lapatinib]
Procedure, shortened: as §1

pictilisib = compound: CS(=O)(=O)N1CCN(Cc2cc3nc(-c4cccc5[nH]ncc45)nc(N4CCOCC4)c3s2)CC1 [pictilisib]
Procedure, shortened: as §1

[4] = compound: CS(=O)(=O)c1ccc(-c2cnc(N)c(C(=O)Nc3ccccc3)n2)cc1
Procedure, shortened: as §1

crizotinib = compound: C[C@@H](Oc1cc(-c2cnn(C3CCNCC3)c2)cnc1N)c1c(Cl)ccc(F)c1Cl [crizotinib]
Procedure, shortened: as §1

[5] = compound: C[C@@H]1COCCN1C2=NC(=NC(=C2)C3(CC3)S(=O)(=O)C)C4=C5C=CNC5=CC=C4
Procedure, shortened: as §1

[6] = compound: C[C@H](C1=CC=C(C=C1)C(=O)NC2=C3C=CNC3=NC=C2)N
Procedure, shortened: as §1

duvelisib = compound: C[C@H](Nc1ncnc2nc[nH]c12)c1cc2cccc(Cl)c2c(=O)n1-c1ccccc1 [duvelisib]
Procedure, shortened: as §1

gandotinib = compound: Cc1cc(Nc2cc(CN3CCOCC3)c3nc(C)c(Cc4ccc(Cl)cc4F)n3n2)n[nH]1 [gandotinib]
Procedure, shortened: as §1

tozasertib = compound: Cc1cc(Nc2cc(N3CCN(C)CC3)nc(Sc3ccc(NC(=O)C4CC4)cc3)n2)n[nH]1 [tozasertib]
Procedure, shortened: as §1

[7] = compound: Cc1cc(SCc2sc(-c3ccc(C(F)(F)F)cc3)nc2C)ccc1OCC(=O)O
Procedure, shortened: as §1

doramapimod = compound: Cc1ccc(-n2nc(C(C)(C)C)cc2NC(=O)Nc2ccc(OCCN3CCOCC3)c3ccccc23)cc1 [doramapimod]
Procedure, shortened: as §1

ispinesib = compound: Cc1ccc(C(=O)N(CCCN)[C@@H](c2nc3cc(Cl)ccc3c(=O)n2Cc2ccccc2)C(C)C)cc1 [ispinesib]
Procedure, shortened: as §1

UniProt Q8NI08, sequence (Q8NI08 whole entry, looked up): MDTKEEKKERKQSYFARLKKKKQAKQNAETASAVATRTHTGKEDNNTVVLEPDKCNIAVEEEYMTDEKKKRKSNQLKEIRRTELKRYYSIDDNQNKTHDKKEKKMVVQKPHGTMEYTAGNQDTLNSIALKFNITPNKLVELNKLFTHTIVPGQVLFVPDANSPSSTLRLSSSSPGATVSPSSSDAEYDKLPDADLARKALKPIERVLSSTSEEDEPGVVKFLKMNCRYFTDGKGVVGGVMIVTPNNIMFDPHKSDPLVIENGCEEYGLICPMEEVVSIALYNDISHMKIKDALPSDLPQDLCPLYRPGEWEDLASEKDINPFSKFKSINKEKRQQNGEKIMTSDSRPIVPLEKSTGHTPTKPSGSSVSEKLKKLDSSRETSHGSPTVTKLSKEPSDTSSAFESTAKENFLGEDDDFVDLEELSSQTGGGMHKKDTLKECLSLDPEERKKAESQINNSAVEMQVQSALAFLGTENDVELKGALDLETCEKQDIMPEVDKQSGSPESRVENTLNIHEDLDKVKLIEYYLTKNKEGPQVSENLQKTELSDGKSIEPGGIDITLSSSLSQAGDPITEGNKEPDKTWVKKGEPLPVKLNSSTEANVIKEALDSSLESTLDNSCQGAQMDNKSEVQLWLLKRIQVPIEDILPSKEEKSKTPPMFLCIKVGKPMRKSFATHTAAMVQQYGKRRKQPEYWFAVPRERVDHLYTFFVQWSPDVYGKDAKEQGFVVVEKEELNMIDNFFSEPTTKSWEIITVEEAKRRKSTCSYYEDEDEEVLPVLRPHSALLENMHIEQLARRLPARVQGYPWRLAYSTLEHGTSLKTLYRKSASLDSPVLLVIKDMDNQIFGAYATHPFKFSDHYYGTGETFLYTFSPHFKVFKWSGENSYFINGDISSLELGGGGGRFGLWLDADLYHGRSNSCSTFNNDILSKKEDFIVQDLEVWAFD
UniProt Q8N6M0, sequence (Q8N6M0 whole entry, looked up): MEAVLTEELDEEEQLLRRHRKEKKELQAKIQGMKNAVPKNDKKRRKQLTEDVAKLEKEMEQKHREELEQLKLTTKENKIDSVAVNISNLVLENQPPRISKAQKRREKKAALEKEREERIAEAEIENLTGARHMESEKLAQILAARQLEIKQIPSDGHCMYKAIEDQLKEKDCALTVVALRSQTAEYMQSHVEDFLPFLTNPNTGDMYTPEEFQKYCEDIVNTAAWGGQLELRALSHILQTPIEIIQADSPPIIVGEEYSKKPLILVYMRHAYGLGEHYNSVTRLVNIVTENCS
UniProt Q9NRP0, sequence (Q9NRP0 whole entry, looked up): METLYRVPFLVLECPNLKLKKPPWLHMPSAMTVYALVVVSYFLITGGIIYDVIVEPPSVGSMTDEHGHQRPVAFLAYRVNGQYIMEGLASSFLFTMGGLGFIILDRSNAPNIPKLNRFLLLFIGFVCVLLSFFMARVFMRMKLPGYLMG
UniProt P35749, sequence (P35749 whole entry, looked up): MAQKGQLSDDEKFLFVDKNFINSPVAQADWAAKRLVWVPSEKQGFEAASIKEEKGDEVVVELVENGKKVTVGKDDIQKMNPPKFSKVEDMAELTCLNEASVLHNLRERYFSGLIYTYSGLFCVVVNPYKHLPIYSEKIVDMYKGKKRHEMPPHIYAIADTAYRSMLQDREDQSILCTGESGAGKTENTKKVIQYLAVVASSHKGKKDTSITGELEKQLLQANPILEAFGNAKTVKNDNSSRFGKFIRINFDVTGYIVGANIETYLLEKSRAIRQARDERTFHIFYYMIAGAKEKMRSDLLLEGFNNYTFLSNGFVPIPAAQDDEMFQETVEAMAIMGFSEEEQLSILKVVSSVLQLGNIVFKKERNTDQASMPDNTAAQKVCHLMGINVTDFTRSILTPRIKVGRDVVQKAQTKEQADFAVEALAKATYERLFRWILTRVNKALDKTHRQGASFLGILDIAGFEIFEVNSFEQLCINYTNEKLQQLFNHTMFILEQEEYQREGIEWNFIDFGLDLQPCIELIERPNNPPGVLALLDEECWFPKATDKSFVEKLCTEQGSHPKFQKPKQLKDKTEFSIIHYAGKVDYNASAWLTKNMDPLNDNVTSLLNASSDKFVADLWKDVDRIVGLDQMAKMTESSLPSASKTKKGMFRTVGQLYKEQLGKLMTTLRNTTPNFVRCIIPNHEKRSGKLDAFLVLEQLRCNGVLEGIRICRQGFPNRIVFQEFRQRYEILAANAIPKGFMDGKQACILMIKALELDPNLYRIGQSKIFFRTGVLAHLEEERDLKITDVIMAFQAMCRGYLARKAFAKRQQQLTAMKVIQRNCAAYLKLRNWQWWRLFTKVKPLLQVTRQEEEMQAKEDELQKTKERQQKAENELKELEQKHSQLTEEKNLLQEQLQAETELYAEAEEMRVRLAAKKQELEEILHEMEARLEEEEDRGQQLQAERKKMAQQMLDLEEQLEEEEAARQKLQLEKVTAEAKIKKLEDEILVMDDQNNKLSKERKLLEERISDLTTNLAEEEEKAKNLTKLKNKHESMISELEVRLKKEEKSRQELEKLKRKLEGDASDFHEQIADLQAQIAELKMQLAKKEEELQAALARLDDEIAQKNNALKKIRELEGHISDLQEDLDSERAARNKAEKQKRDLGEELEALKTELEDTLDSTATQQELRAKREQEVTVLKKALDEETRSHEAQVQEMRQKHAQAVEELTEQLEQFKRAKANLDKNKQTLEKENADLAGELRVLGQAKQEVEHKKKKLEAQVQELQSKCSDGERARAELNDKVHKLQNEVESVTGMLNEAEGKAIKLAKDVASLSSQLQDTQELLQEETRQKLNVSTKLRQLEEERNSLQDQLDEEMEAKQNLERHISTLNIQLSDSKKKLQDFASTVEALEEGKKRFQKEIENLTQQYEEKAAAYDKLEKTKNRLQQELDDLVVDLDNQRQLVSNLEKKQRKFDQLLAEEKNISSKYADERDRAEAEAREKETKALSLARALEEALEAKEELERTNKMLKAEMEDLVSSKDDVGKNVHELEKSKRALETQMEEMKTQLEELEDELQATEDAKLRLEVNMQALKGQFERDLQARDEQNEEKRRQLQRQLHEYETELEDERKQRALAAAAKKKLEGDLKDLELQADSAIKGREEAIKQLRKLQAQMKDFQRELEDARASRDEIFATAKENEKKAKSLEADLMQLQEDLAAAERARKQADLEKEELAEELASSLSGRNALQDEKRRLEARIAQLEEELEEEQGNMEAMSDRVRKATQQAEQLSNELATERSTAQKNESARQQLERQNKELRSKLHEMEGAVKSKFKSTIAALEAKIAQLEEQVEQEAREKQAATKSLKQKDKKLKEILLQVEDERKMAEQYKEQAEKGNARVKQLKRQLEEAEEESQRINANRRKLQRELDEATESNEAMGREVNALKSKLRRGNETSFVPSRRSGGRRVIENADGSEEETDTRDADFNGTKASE
UniProt Q9NZT2, sequence (Q9NZT2 whole entry, looked up): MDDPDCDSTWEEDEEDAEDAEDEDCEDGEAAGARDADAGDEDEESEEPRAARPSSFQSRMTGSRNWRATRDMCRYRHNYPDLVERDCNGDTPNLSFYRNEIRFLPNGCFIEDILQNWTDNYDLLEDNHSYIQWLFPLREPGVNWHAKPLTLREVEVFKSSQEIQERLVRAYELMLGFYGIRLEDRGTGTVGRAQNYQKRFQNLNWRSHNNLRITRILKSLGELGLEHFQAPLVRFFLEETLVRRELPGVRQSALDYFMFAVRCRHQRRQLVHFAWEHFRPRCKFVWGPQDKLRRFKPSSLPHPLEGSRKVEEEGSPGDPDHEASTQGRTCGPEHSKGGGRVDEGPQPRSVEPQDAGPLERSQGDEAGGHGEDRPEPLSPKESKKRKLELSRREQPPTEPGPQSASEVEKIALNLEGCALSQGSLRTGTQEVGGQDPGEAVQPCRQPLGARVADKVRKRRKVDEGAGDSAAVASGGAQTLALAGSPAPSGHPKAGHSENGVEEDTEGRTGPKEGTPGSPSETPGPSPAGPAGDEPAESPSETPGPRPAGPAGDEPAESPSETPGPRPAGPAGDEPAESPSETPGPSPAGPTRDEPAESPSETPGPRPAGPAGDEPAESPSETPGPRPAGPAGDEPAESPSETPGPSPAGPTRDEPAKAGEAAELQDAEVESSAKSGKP
UniProt Q86WC4, sequence (Q86WC4 whole entry, looked up): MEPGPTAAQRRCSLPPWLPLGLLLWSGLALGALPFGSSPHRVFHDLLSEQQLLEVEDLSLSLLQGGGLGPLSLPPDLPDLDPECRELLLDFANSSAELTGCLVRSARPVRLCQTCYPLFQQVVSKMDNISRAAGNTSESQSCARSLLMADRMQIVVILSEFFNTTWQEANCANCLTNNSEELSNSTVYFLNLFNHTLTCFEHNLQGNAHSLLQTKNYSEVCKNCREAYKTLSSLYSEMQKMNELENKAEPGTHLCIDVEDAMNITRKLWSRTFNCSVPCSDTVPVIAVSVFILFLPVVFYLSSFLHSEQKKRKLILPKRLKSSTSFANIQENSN
UniProt Q8WV92, sequence (Q8WV92 whole entry, looked up): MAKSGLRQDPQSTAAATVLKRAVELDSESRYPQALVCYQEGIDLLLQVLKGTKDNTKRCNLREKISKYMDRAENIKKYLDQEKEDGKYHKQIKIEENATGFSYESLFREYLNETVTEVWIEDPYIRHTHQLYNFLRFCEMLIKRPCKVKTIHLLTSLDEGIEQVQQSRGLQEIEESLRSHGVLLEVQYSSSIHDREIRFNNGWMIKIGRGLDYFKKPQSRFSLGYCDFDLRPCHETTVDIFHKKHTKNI

Row | Target | log2 fold change [1] | log2 fold change (filanesib) | log2 fold change (zotarolimus) | log2 fold change (idasanutlin) | log2 fold change (alisertib) | log2 fold change [2] | log2 fold change (gefitinib) | log2 fold change [3] | log2 fold change (lapatinib) | log2 fold change (pictilisib) | log2 fold change [4] | log2 fold change (crizotinib) | log2 fold change [5] | log2 fold change [6] | log2 fold change (duvelisib) | log2 fold change (gandotinib) | log2 fold change (tozasertib) | log2 fold change [7] | log2 fold change (doramapimod) | log2 fold change (ispinesib)
1 | MYH11 isoform 2 (UniProt P35749) | 0.027 | -0.002 | 0.022 | -0.045 | 0.033 | 0.067 | 0.025 | -0.033 | 0.018 | -0.035 | -0.026 | -0.025 | 0.01 | -0.078 | 0 | 0.014 | -0.032 | 0.009 | 0.057 | -0.012
2 | NCOA7 (UniProt Q8NI08) | -0.043 | -0.046 | 0.035 | -0.034 | -0.034 | 0.043 | -0.014 | 0.014 | 0.01 | -0.045 | -0.003 | -0.17 | 0.012 | -0.034 | 0.091 | -0.238 (active) | -0.052 | 0.031 | 0.082 | -0.037
3 | MITD1 (UniProt Q8WV92) | 0.059 | 0.004 | -0.068 | -0.058 | 0.018 | -0.013 | -0.018 | 0.063 | 0.004 | -0.121 | -0.082 | -0.271 | -0.055 | 0.133 | 0.011 | -0.068 | -0.075 | -0.147 | 0.103 | -0.072
4 | OSTM1 (UniProt Q86WC4) | -0.012 | -0.122 | 0.007 | 0.002 | -0.015 | -0.09 | -0.066 | 0.002 | 0.056 | 0.055 | -0.014 | -0.244 | 0.028 | -0.021 | -0.017 | -0.225 | -0.003 | -0.033 | 0.041 | -0.308 (active)
5 | MRPS24 (UniProt Q96EL2) | -0.153 | 0.047 | 0.088 | -0.134 | -0.104 | 0.096 | -0.056 | -0.014 | 0.047 | -0.174 | 0.014 | -0.031 | 0.192 | 0.082 | -0.009 | -0.117 | 0.048 | 0.094 | -0.028 | -0.427 (active)
6 | OSTC (UniProt Q9NRP0) | -0.05 | -0.171 | -0.105 | -0.041 | -0.101 | -0.184 | 0.018 | 0.026 | -0.041 | 0.162 | 0.044 | -0.047 | 0.132 | -0.089 | 0.041 | -0.112 | -0.001 | -0.042 | 0.028 | -0.117
7 | OTUD6B (UniProt Q8N6M0) | 0.016 | -0.025 | 0.1 | -0.012 | 0.005 | 0.005 | -0.017 | -0.013 | -0.028 | 0.017 | 0.013 | -0.146 | 0.024 | 0 | -0.02 | -0.086 | 0.055 | 0.122 | 0.009 | -0.165
8 | OGFR (UniProt Q9NZT2) | -0.005 | 0.048 | 0.137 | -0.042 | -0.157 | 0.023 | -0.015 | -0.152 | 0 | 0.019 | 0.074 | -0.067 | 0.034 | 0.19 | -0.016 | -0.058 | 0.021 | 0.133 | 0.082 | -0.068

From the supplement of paper PMC10849652
